Source: PubChem BioAssay
UBC13 polyUb = blocks human UBC13 polyubiquitin chain formation; AID 485273; inhibition, % at 20 µM; TR-FRET; 0.47% of 330,000 active; P61088; in the data active means inhibition above about 45%, passing the limit was not always enough
MEKK2 WT-MEK5 = raises or lowers MEK5 binding to wildtype human MEKK2 PB1 domain; binding response (% of control), % at 10 µM; 1.1% of 290,000 active; bead flow cytometry, Alexa488-MEK5 binding to MEKK2 WT; actives lie on both sides; Q9Y2U5; in the data active means binding response below about 67% or above about 130%
MEKK3 PB1 HTS = MEKK3-MEK5 PB1 interaction, increase or decrease. bead-based flow cytometry, Alexa488-MEK5 binding to MEKK3; actives lie on both sides; 0 = blocked by unlabeled MEK5, 100 = vehicle. binding response (% of control), % at 10 µM. 1.4% of 290,000 active. AID 1529;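 active means binding response more than 3 SD above or below the average of its plate-row segment, actives on both sides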;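 further: Alexa488 bead fluorescence after subtracting the streptavidin-only scavenger bead signal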
Target sequence (Q99759 whole entry, looked up): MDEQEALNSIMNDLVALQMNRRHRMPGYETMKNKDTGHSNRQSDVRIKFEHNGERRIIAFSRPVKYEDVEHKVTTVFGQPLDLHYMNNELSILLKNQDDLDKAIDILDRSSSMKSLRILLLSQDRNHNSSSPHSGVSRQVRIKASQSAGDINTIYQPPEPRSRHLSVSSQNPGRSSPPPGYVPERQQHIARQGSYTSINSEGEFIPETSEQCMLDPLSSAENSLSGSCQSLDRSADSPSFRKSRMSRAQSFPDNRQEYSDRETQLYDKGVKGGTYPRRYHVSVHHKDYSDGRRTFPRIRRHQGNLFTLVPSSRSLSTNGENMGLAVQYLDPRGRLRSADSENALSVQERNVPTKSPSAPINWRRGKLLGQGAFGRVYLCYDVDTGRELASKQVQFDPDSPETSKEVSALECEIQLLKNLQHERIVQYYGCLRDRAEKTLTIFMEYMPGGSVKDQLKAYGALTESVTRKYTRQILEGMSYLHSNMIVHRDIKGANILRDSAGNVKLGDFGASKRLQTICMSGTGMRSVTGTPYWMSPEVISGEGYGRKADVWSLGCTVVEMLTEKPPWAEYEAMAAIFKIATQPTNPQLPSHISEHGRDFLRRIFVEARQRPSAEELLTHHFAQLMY
Rce1 inhib = yeast Ras-converting enzyme inhibition. Q03530. yeast membranes, quenched prenylated peptide cleavage fluorescence. calls only. 0.27% of 290,000 active;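 active means fall in fluorescence gain of 50% or more versus controls, with final raw signal at or below 3038400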
MEKK2mut PB1 HTS = signal of MEK5 binding to mutant human MEKK2 PB1 domain | bead flow cytometry, Alexa488-MEK5 binding to MEKK2 mutant | percent response, % at 10 µM | 0.35% of 290,000 active | AID 1530; in the data active means percent response above about 24%, passing the limit was not always enough
MEKK2wt confirm = raises or lowers MEK5 binding to wildtype human MEKK2, retest; shares compounds with MEKK3 PB1 HTS; bead flow cytometry, Alexa488-MEK5 binding to MEKK2 WT; actives lie on both sides; binding response (% of control), % at 10 µM; 2.4% of 5,900 active; AID 1892; in the data active means binding response below about 16% or above about 210%; inactive means in between
MEKK2mut confirm = signal of MEK5 binding to mutant human MEKK2, retest. shares compounds with MEKK3 PB1 HTS. bead flow cytometry, Alexa488-MEK5 binding to MEKK2 mutant. percent response, % at 10 µM. 2% of 5,900 active. AID 1893; in the data active means percent response mostly above about 71%, no sharp cut-off; inactive means mostly below about 38%;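 further: higher means compound restores mutant binding toward wildtype level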
MEKK3 confirm = confirmation of inhibitors of MEK5 binding to human MEKK3 | AID 1894 | shares compounds with MEKK3 PB1 HTS | 1.8% of 5,900 active | bead flow cytometry, Alexa488-MEK5 binding to MEKK3; stronger effect = lower value | binding response (% of control), % at 10 µM;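 active means binding response below 72% of control, or above a set upper limit, though filed actives all read lower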
Large screens that a line does not name were inactive (follow-up assays come after a bar, where shown); [ ] = dose if it differs, or a comment. This is a sample that favours compounds with a hit; in the whole collection about 2.5% have one here.

COc1cc(OC)cc(C(=O)NNC(=O)c2ccccn2)c1	MEKK3 PB1 HTS 135 | MEKK2wt confirm inactive | MEKK2mut confirm inactive | MEKK3 confirm inactive
CC1CCCC(NC(=O)Cc2ccc(Br)cc2)C1C (configuration not stated)	MEKK3 PB1 HTS 131 | MEKK2wt confirm inactive | MEKK2mut confirm inactive | MEKK3 confirm inactive
O=[N+]([O-])c1ccc(Cl)c(S(=O)(=O)n2ccnc2)c1	MEKK3 PB1 HTS 130.0 | MEKK2wt confirm inactive | MEKK2mut confirm inactive | MEKK3 confirm inactive
CCOc1ccccc1N(CC(=O)NC1CCCCC1)S(C)(=O)=O	MEKK3 PB1 HTS 74[inhibitor] | MEKK2wt confirm inactive | MEKK2mut confirm inactive | MEKK3 confirm inactive
COc1ccccc1NC(=O)N1CCCC1C(=O)Nc1nnc(C(C)C)s1 (configuration not stated)	MEKK2 WT-MEK5 3.0[inhibitor], MEKK3 PB1 HTS 3.0[inhibitor] | MEKK2wt confirm inactive | MEKK2mut confirm inactive | MEKK3 confirm inactive
COc1ccc(/C=C(/NC(=O)c2ccccc2)C(=O)N/N=C/c2sccc2C)cc1	MEKK3 PB1 HTS 133 | MEKK2wt confirm inactive | MEKK2mut confirm inactive | MEKK3 confirm inactive
CC(C)N(C(=O)[C@H]1CC(CC(=O)NC(C)(C)C)C(=O)N2CCc3c([nH]c4ccccc34)[C@]12C)C(C)C (some centres not stated)	none (no result: MEKK2 WT-MEK5, MEKK3 PB1 HTS, Rce1 inhib, MEKK2mut PB1 HTS)
O=C(Nc1nc2ccsc2c(=O)s1)C1CCC1	MEKK3 PB1 HTS 129 | MEKK2wt confirm inactive | MEKK2mut confirm inactive | MEKK3 confirm inactive
CC(=O)c1ccc([N+](=O)[O-])c(CS(=O)(=O)c2ccc(Cl)cc2)c1	none
COc1cccc(/C=N/NC(=O)C(=O)N/N=C/c2cccc(OC)c2OC)c1OC	none
CCCc1ccc2oc(C(=O)N(C)CCn3ccnc3C)c(C)c2c1	MEKK2mut PB1 HTS 24 | MEKK2wt confirm inactive | MEKK2mut confirm inactive | MEKK3 confirm inactive
C=CCNc1nc(C)c(CNc2c(C)cc(C)cc2C)nc1C#N	none
CCOC(=O)N1CCC(NC(=O)c2ccc3c(c2)N(Cc2ccccc2)CCS3)CC1	none
CCN(CC(=O)NC(C)(C)C)C(=O)CN1c2cccc3cccc(c23)S1(=O)=O	none
CN1CCc2c(sc3c2C(=O)NC(c2cccs2)N3)C1 (configuration not stated)	none
CC(C)c1ccccc1-n1c(SCC(=O)N2CCc3ccccc3C2)nc2ccccc2c1=O	MEKK3 PB1 HTS 155 | MEKK2wt confirm inactive | MEKK2mut confirm inactive | MEKK3 confirm inactive
Cc1ccc(S(=O)(=O)N(CCO)Cc2cc3ccc(C)c(C)c3[nH]c2=O)cc1	none
COc1ccc(-c2cc3ccc(OCC(C)=O)cc3oc2=O)cc1OC	none
Cc1cc([N+](=O)[O-])cnc1NC(C)c1ccccc1 (configuration not stated)	none
COc1ccc(/C=C(\NC(=O)c2ccccc2)C(=O)N/N=C/c2sccc2C)cc1	none
COc1cccc(C(=O)N2CCN=C2SC)c1	MEKK3 PB1 HTS 58.0[inhibitor] | MEKK2wt confirm inactive | MEKK2mut confirm inactive | MEKK3 confirm inactive
Cc1nnc(SCc2ccccc2Cl)n(N)c1=O	none
CC(NC(=O)CN(c1ccccc1F)S(C)(=O)=O)c1ccccc1 (configuration not stated)	MEKK2mut PB1 HTS 27 | MEKK2wt confirm inactive | MEKK2mut confirm inactive | MEKK3 confirm inactive
